“And” between values parts separate entries of the source, which are not always exact repeats. Equal entries are not always repeated. Out of some 430,000 compounds screened, about 2,600 (0.6%) were called active. Cut-off read from the data, not from the text of the source: active = inhibition mostly above about 37% (no sharp cut-off); inactive = mostly below about 20%. The full list was thinned out, with actives kept by preference.
system: PriA–SSB C-terminal tail interaction (Klebsiella pneumoniae); assay: blocks PriA binding to SSB C-terminal tail, primary screen, biochemical, AlphaScreen (AID 1272365); settings: AlphaScreen SSBct-PriA binding, biotinylated peptide; at 33 µM, hits give high values;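 for inhibition: plate controls were negative control peptide for no effect and reference peptide for full effect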

| Compound | inhibition |
| --- | --- |
| Cc1nn(-c2ccc(Nc3ccc(NC(=O)COc4ccccc4)cc3)nn2)c(C)c1C | -7% (inactive) |
| c1ccc(-c2cn3c(n2)CCc2ccc4cccnc4c2-3)cc1 | 39.4% (active) |
| COc1ncc(NC(=O)Nc2ccc(C)c(Cl)c2)c(N(C)C)n1 | 10% (inactive) |
| CSc1ccccc1NC(=O)C(=O)NCCC(O)c1ccc2c(c1)OCO2 (configuration not stated) | 13% (inactive) |
| O=C(c1cc(-c2cccs2)on1)N1CCC[C@H](Cc2nc(-c3ccsc3)no2)C1 | 3% (inactive) |
| O=C(NCCCc1ccccc1)C(=O)NCC1OCCN1S(=O)(=O)c1ccccc1 (configuration not stated) | -3.21% (inactive) |
| CNC(=O)NC(=O)C(C)N1CCN(C/C=C/c2ccccc2)CC1 (configuration not stated) | 7.15% (inactive) |
| N#CCCSc1ccccc1NC(=O)c1ccc([N+](=O)[O-])o1 | -9% (inactive) |
| O=C(c1cc2n(n1)CCCO2)N1CCN(Cc2cccnc2)CC1 | -17% (inactive) |
| CC(=O)c1sc(NC(=O)COc2ccc(Cl)cc2)nc1C | -10% (inactive) |
| CC(=NNC(=O)c1ccc(F)cc1)c1ccccn1 | -1.36% (inactive) |
| NC(=NOC(=O)c1ccc(=O)n(Cc2ccccc2)c1)c1ccccn1 | 3.95% (inactive) |
| O=S(=O)(Nc1ccc(Nc2ccc(-n3cccn3)nn2)cc1)c1ccccc1Cl | 100% (active) |
| Cc1cc(-c2nnc(NC(=O)C(c3ccccc3)c3ccccc3)o2)nn1C | 85% (active) |
| CNC(=S)NN=C(C)c1cccc(C(F)(F)F)c1 | -4.78% (inactive) |
| O=C(Nc1nc(-c2ccc(Cl)cc2Cl)cs1)c1ccc(N2C(=O)CCC2=O)cc1 | 64% (active) |
| Oc1ccc(CN2CCCC2)c2cccnc12 | 106% (active) |
| NC(=O)C1CCN(C(=O)N[C@H]2CC(=O)N(c3ccc(F)cc3)C2)CC1 | 2% (inactive) |
| CCCCOC(=O)NCN1C(=O)C2C3C=CC(C3)C2C1=O (configuration not stated) | 9.26% (inactive) |
| CCOc1ccc2nc(N(CCN(C)C)C(=O)c3ccc(S(=O)(=O)N4CCC(C)CC4)cc3)sc2c1 | 29% (inactive) |
| O=C(NCc1ccco1)C(=O)Nc1c2c(nn1-c1ccc(F)cc1)CSC2 | -7% (inactive) |
| CSc1ccc(-c2ccccn2)nn1 | 148% (active) |
| Cc1cc(NC(=O)c2ccccc2Cl)n(-c2nc3c(cnn3-c3cccc(C)c3C)c(=O)[nH]2)n1 | 53% (active) |
| O=C(C1CC=CCC1)N1CCCC(S(=O)(=O)c2ccc(F)cc2)C1 (configuration not stated) | -14% (inactive) |
| CC1(C)N=C(c2ccccn2)C(C)(C)N1O | -5.91% (inactive) |

| Compound | inhibition |
| --- | --- |
| Cc1cc(OC2CN(C(=O)C(C)(C)Oc3ccc(Cl)cc3)C2)cc(=O)n1C | -5% (inactive) |
| O=C(NCCCn1ccnc1)c1cc2c(s1)CCCC2 | 44.7% (active) |
| O=C(O)/C=C\C(=O)NCc1ccc2c(c1)OCO2 | -5% (inactive) |
| COc1ccc(OC)c(Nc2nc(CC(=O)N3CCN(c4ncccn4)CC3)cs2)c1 | 19% (active) |
| CC(C)C(NC(=O)c1ccc([N+](=O)[O-])cc1)c1nc2ccccc2[nH]1 (configuration not stated) | -6% (inactive) |
| O=C(NC(=S)Nc1ccccc1C(=O)O)c1ccc(-c2ccc(Br)cc2)o1 | 3.73% (inactive) |
| O=C(NCCCn1ncccc1=O)c1cccc(C(F)(F)F)c1 | -10% (inactive) |
| COc1ccc(OC)c(Nc2nc(CC(=O)Nc3nc4ccccc4s3)cs2)c1 | 38% (active) |
| O=C(NC[C@]1(O)CCc2ccccc21)c1ccccc1F | -14% (inactive) |
| O=c1[nH]c(=S)[nH]c2sc3c(c12)CCC3 | 18% (inactive) |
| COc1cccc2cc(C(=O)Nc3ccc4nc(N5CCN(C)CC5)sc4c3)oc12 | -6% (active) |
| CC1=NN(CCN2CCN(c3ccc(F)cc3)CC2)c2nc3c(c(=O)n(C)c(=O)n3C)n2C1 | 6% (inactive) and -7% (inactive) |
| CN(C)C(CNC(=O)Nc1ccc2c(c1)OCO2)c1ccsc1 (configuration not stated) | -7% (inactive) |
| CCC(=O)Nc1c(C)nc2scc(C)n2c1=O | 13% (inactive) |
| COCCN1CCCc2ccc(NC(=O)c3ccc(OC)cc3)cc21 | 45% (inactive) |
| Cc1cc(C)c(S(=O)(=O)NCCC(=O)NCc2cccnc2)cc1N(C)S(C)(=O)=O | -9% (inactive) |
| CN(C)c1ccc(/C=N\NC(=O)c2ccccc2O)cc1 | -18% (inactive) |
| CCOc1ccc(NC(=O)CCS(=O)(=O)c2cccc3nsnc23)cc1 | -12% (inactive) |
| O=[N+]([O-])c1cc(S(=O)(=O)N2CCCC2)ccc1NN=C1CCCC1 | 11.5% (inactive) |
| Cc1oc2cc(OCC(=O)c3ccc(F)cc3)ccc2c(=O)c1-c1ccccc1 | 7% (inactive) |
| CN1CCCc2cc(CCNC(=O)c3ccc(Br)cc3)ccc21 | 18% (inactive) and -16% (inactive) |
| O=C(C[C@H]1C/C=C/CCCC(=O)OC[C@H]2CCCN2C1=O)NCCO | -5.28% (inactive) |
| O=C(CCN1CCOCC1)N1N=C(c2ccccc2)CC1c1cccc([N+](=O)[O-])c1 (configuration not stated) | 8% (inactive) |
| COc1ccc2nc(N(CCN3CCOCC3)C(=O)c3ccccc3S(C)(=O)=O)sc2c1 | 0% (inactive) |
| O=C(c1ccc([N+](=O)[O-])o1)N1CCN(c2ncnc3c2nnn3-c2cccc(F)c2)CC1 | -10% (inactive) |

| Compound | inhibition |
| --- | --- |
| c1ccc(CN2CCC(N=C3NN=C(c4ccc5c(c4)OCCO5)CS3)CC2)cc1 | 49.7% (active) |
| CCSc1ccccc1C(=O)N1CCN(c2ncnc3c2nnn3C)CC1 | -12% (inactive) |
| COc1ccc(-c2noc(CN3N=NC4C(=O)N(c5ccc(C)c(F)c5)C(=O)C43)n2)c(OC)c1 (configuration not stated) | 6% (inactive) |
| COc1ccc(-c2nnc(SCC(=O)Nc3cccnc3Cl)n2C)cc1 | 2.83% (inactive) |
| Cc1ccccc1OCCC(=O)Nc1c(C)n(C)n(-c2ccccc2)c1=O | -12.4% (inactive) |
| O=C(Nc1nnc(C2CCCO2)o1)c1sc2ccccc2c1Cl (configuration not stated) | 34% (inactive) |
| COc1ccccc1CNC(=O)CSc1nc2c(-c3ccccc3)c[nH]c2c(=O)n1C1CC1 | -8% (inactive) |
| COc1ccc(OC)c(Nc2nc(CC(=O)N3CCc4ccccc43)cs2)c1 | 12% (inactive) |
| COc1ccc(/C=N/Nc2ccccc2[N+](=O)[O-])c(C(=O)O)c1OC | inactive |
| CC(=O)Nc1nnc(Cc2ccc(F)cc2)o1 | 1% (inactive) |
| O=C(Nc1nc(CCC(=O)N2CCN(c3ncccn3)CC2)cs1)NC1CCCCC1 | -9% (inactive) |
| CC(=O)OCC1OC(Oc2ccc(C(=O)/C=C/c3ccccc3)cc2)C(OC(C)=O)C(OC(C)=O)C1OC(C)=O (configuration not stated) | 5% (inactive) |
| Cc1c(CCOC(=O)C23CC4CC(CC(C)(C4)C2)C3)sc[n+]1Cc1ccc([N+](=O)[O-])cc1 | 39% (active) |
| O=C(COC(=O)c1cccc(I)c1)c1ccc([N+](=O)[O-])cc1 | 38% (active) |
| COC(=O)c1ccc(S(=O)(=O)NCC2(c3ccc(F)cc3)CC2)cc1 | -24% (inactive) |
| Cc1cc([N+](=O)[O-])c(N2CCC[C@@H]2C(=O)O)c([N+](=O)[O-])c1 | -16.2% (inactive) |
| COCCOCc1ccc(O)c2ncccc12 | 114% (active) |
| Cc1ccc2c(Cl)c(C(=O)NCCCn3ccnc3)sc2c1 | 9.4% (inactive) |
| CC1CCN(c2oc(-c3ccccc3F)nc2C#N)CC1 | 42.8% (active) |
| O=C(NN=Cc1cccc2ccccc12)c1cccnc1 | -10.5% (inactive) |
| COc1cc(CO)ccc1OCC(=O)Nc1cccc2ccccc12 | -4.4% (inactive) |
| CCCC(=O)OCC(=O)Nc1cc(Cl)ccc1[N+](=O)[O-] | 42.6% (active) |
| CCc1ccc2nc(Nc3nc4ccc(NC(C)=O)cc4s3)sc2c1 | 2% (inactive) |
| Cc1ccc(NS(=O)(=O)c2ccc(N/N=C/c3ccccc3OCC(=O)O)c([N+](=O)[O-])c2)c(C)c1 | active |
| CCCN1CCCc2cc(CCNC(=O)Cc3ccc(OC)cc3)ccc21 | 57.9% (inactive) |

| Compound | inhibition |
| --- | --- |
| O=c1c2cc(-c3cccs3)nn2cnn1Cc1nc(-c2ccc(OCc3ccccc3)cc2)no1 | -16% (inactive) |
| O[C@H](COc1cccc(Oc2ccccc2)c1)CN1CCN(c2ccccc2)CC1 | 31% (active) |
| Cc1cc(C)c2nc(N(CCn3cccn3)C(=O)c3cc4ccccc4o3)sc2c1 | -1% (inactive) |
| CCCCn1c(NS(=O)(=O)c2ccc(Cl)cc2)c(S(=O)(=O)c2ccc(C)cc2)c2nc3ccccc3nc21 | 54.8% (inactive) |
| COc1ccc(CCN2COc3ccc4c(c3C2)O/C(=C\c2ccco2)C4=O)cc1OC | 3% (inactive) |
| CCOc1ccc(S(=O)(=O)NCCCn2nc(-c3ccncc3)ccc2=O)cc1 | -20% (inactive) |
| CC(=O)Nc1cccc(C(C)=NNc2ccc(S(=O)(=O)Nc3ccccc3C(=O)O)cc2[N+](=O)[O-])c1 | 12% (inactive) |
| O=C(Nc1nncs1)c1ccccn1 | 98% (active) |
| O=C(Nc1nccs1)C1CCCN1S(=O)(=O)c1cccc2cccnc12 (configuration not stated) | -2.31% (inactive) |
| Cc1nc(-c2cccs2)sc1CNC(=O)c1ccc(=O)[nH]c1 | 5% (inactive) |
| O=C(NNC(=S)Nc1ccccc1)c1cccc(S(=O)(=O)N2CCOCC2)c1 | -5.79% (inactive) |
| O=S(=O)(CCc1ccccc1)N1CCN(c2ccc(-c3ccccc3)nn2)CC1 | -3% (inactive) |
| Cc1cc(NC(=O)C(C)(C)CCl)n(-c2ncnc3c2cnn3-c2cccc(C)c2C)n1 | 11% (inactive) |
| Brc1ccc(CSc2nnc3ccc(-c4ccccn4)nn23)cc1 | -17% (inactive) |
| CS(=O)(=O)N1CCCC1C(=O)Nc1nc2c(F)cc(F)cc2s1 (configuration not stated) | 5% (inactive) |
| CCn1ccnc1CN1CCN(C)CC1 | 0% (inactive) |
| O=C(CSc1cccc2cccnc12)Nc1ccc(Br)cc1 | 27.6% (inactive) |
| Cc1cc(C(=O)NCC2CCCN2c2ccccc2)no1 (configuration not stated) | 0% (inactive) |
| Cc1ccc(NC2=NC(c3ccccc3)n3c(nc(C)cc3=O)N2)cc1 (configuration not stated) | -5.57% (inactive) |
| COc1ccc(-c2cc(C3CCN(c4ncccc4[N+](=O)[O-])CC3)[nH]n2)cc1 | 47.3% (active) |
| CSc1ccccc1NC(=O)C(=O)NC[C@]1(O)CCc2ccccc2C1 | -6% (inactive) |
| CCSc1ccc(C(=O)Nc2sc(-c3ccccc3)cc2C(N)=O)cc1 | -22% (inactive) |
